Compound activity from PubChem.
Compounds with a hit are over-represented: about 3% of the library has one in this group of screens.
SENP7 inh = SENP7 protease inhibitors, primary screen, biochemical, luminescence, uHTS; Sentrin-specific protease 7 (Homo sapiens), Q9BQF6; recombinant SENP7, Z-RLRGG-aminoluciferin luminescence, 40 min; inhibition, % at 5 µM; actives 1.5% (n = 330,000); AID 434973, 2010;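 active means inhibition above about 50% at the single test dose, limit read from the data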
Target sequence (Q9BQF6 706-1050 limits assumed): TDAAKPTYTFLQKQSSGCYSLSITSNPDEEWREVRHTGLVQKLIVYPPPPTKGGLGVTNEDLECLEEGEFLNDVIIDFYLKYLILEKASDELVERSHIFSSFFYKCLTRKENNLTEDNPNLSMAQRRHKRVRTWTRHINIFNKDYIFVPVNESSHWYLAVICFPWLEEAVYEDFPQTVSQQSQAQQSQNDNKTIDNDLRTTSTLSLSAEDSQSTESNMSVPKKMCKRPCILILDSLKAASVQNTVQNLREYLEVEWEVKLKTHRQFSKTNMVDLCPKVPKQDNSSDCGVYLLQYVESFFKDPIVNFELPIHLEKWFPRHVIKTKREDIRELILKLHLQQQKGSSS
PPC-1+TRAIL kill = compounds killing PPC-1 cancer cells with TRAIL present, primary screen, TRAIL potentiator project, ATPLite luminescence, uHTS | AID 1443, 2008 | actives 0.41% (n = 220,000) | PPC-1 cells + TRAIL, ATPLite viability luminescence | cell killing (% activity), % at 4 µM or 5 µM;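 active means cell killing above 50% in the first pass at 4 µM, then a duplicate retest at 5 µM averaging 50% or more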
SENP6 block = SENP6 protease inhibitors, primary screen, biochemical, luminescence, uHTS; actives 1.8% (n = 330,000); Recombinant SENP6 catalytic domain, aminoluciferin luminescence; inhibition, % at 10 µM; AID 2599, 2010;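 active means inhibition above about 50% at the single tested dose, limit read from the data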
SENP8 block-1 = SENP8 protease inhibitors, primary screen, biochemical, luminescence; Sentrin-specific protease 8 (Homo sapiens), Q96LD8; purified SENP8, Z-RLRGG-aminoluciferin cleavage; inhibition, % at 10 µM; actives 1.2% (n = 330,000); in the data active means inhibition above about 50%
Target sequence (Q96LD8 whole entry, looked up): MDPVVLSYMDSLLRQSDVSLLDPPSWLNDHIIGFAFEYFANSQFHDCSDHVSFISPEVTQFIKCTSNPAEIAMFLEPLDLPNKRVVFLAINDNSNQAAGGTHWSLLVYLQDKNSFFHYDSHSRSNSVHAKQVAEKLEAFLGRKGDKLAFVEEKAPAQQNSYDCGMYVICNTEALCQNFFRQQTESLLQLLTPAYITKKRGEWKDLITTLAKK
C8 TRAIL sens = viability loss with TRAIL in NB7+C8 cells, primary screen, TRAIL sensitizer project, cell-based, ATPlite luminescence; inhibition (viability loss, TRAIL sensitization), % at 10 µM; actives 1% (n = 360,000);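 active means compounds causing at least 50% loss of cell viability in the single-dose screen, relative to plate controls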
SENP8 block-2 = human SENP8 protease inhibitors, primary screen, biochemical, fluorescence, Nedd8 protein substrate, uHTS | actives 0.64% (n = 360,000) | inhibition, % at 20 µM | AID 602440, 2012 | recombinant SENP8; in the data active means inhibition mostly above about 40%, no sharp cut-off; inactive means mostly below about 27%
SENP8 confirm = SENP8 protease inhibitors, retest, confirmation, biochemical, luminescence, single concentration; AID 488912, 2010; shares compounds with SENP7 inh; actives 40% (n = 6,200); Recombinant SENP8, Z-RLRGG-aminoluciferin luminescence, 60 min; inhibition, % at 12.5 µM;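 active means mean inhibition across replicates above about 50%, limit read from the data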
SENP6 confirm = SENP6 protease inhibitors, confirmation, biochemical, luminescence, single concentration. shares compounds with SENP7 inh. recombinant SENP6, Z-RLRGG-aminoluciferin luminescence. inhibition, % at 12.5 µM. actives 58% (n = 6,200)
SENP7 confirm = SENP7 protease inhibitors, retest, confirmation, biochemical, luminescence, single concentration; shares compounds with SENP7 inh; recombinant SENP7, Z-RLRGG-aminoluciferin luminescence, 40 min; inhibition, % at 12.5 µM; actives 69% (n = 6,200); AID 488917, 2010
Casp3 select = caspase-3 protease inhibitors, confirmation, selectivity assay for SENP inhibitor project, biochemical, single concentration | shares compounds with SENP7 inh | purified caspase-3, Z-DEVD-aminoluciferin luminescence, 60 min | inhibition, % at 12.5 µM | actives 60% (n = 6,200) | AID 488918, 2010;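 active means mean inhibition above about 50%, limit read from the data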
SENP luc ctr = interferes with luciferase luminescence in SENP counter-screen; shares compounds with SENP7 inh; inhibition, % at 12.5 µM; actives 39% (n = 6,200); AID 488919; Pre-incubated SENP8/Z-RLRGG-aminoluciferin, luciferase luminescence interference;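 active means mean inhibition above about 50% when retested at one dose, limit read from the data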
Hits are given with their value; – = inactive; · = not tested or not shown.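 How the source made its calls, unless noted: active means mean inhibition above about 50% in the one-dose retest (limit read from the data); inactive means the rest.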

SMILES | SENP7 inh | PPC-1+TRAIL kill | SENP6 block | SENP8 block-1 | C8 TRAIL sens | SENP8 block-2 | SENP8 confirm | SENP6 confirm | SENP7 confirm | Casp3 select | SENP luc ctr
O=C(Oc1ccccc1)c1ccc(COC(=O)c2cnccn2)cc1 | 89 | – | 94 | 76 | – | – | – | 80 | 97 | 87 | 85
COc1ccc(/C=C2\CCc3ccccc3C2=O)cc1OC | – | – | 52 | – | – | – | 69 | 62 | 62 | – | –
O=C(CN(C(=O)c1csnn1)c1ccc(Cl)cc1)NCc1ccc2c(c1)OCO2 | – | · | – | – | – | – | · | · | · | · | ·
COCCn1c(N)c(C(=O)OCc2ccccc2)c2nc3ccccc3nc21 | – | – | 73 | 61 | – | – | – | – | – | – | –
CN1CCN(c2ccc(-c3cccc(NC(=O)COc4ccc(Cl)cc4Cl)c3)nn2)CC1 | 66.7 | · | – | – | 66.9 | – | – | – | – | – | –
COc1ccc(OC)c(NC(=O)C2(C)CCN2C(=O)C2(c3ccccc3)CCCC2)c1 (centres undefined) | · | · | · | · | – | – | · | · | · | · | ·
Cc1ccc(-c2nnc(SCc3ccccc3F)o2)cc1 | 58 | – | 67 | – | – | – | 61 | 70 | 87 | – | –
CNC(=O)OCc1nc(SC2CCCCO2)n(C)c1COC(=O)NC (centres undefined) | · | · | · | · | – | – | · | · | · | · | ·
CCC1=C(c2ccc(OC)cc2)CCC(C(=O)O)C1C (centres undefined) | · | · | · | · | – | – | · | · | · | · | ·
CCOC(=O)c1ccccc1NC(=O)COC(=O)CCC1CCCC1 | – | · | – | – | – | – | · | · | · | · | ·
c1ccc(-c2cnc(-c3cccnc3)o2)cc1 | – | – | – | – | – | – | · | · | · | · | ·
O=C1c2ccccc2-c2cccnc21 | – | · | – | – | – | – | · | · | · | · | ·
Cc1cc(NS(=O)(=O)c2ccc(NC(=O)Nc3ccc4c(c3)OCO4)cc2)no1 | – | – | 67 | – | – | – | 55 | 51 | 82 | 76 | –
NC(c1csc(Nc2ccccn2)n1)C1CCCCC1 (centres undefined) | · | · | · | · | – | – | · | · | · | · | ·
Cc1cccc(C=CC(=O)c2ccccc2)c1 | · | · | · | · | – | – | · | · | · | · | ·
CCOC(=O)c1c(C)nc2c3ccccc3ccn12 | 78 | – | 74 | 53 | 50 | – | 63 | 60 | 89 | 74 | 65
O=C(O)c1ccc(COc2ccc(Cl)cc2)o1 | 82 | – | 79 | 80 | – | – | 91 | 90 | 97 | – | 89
Cc1ccc(NC2=Nc3ccccc3CC2)cc1 | – | – | 51.7 | – | – | – | 64.1 | 61.0 | 88.5 | 84.2 | –
CCN(CC)C(=O)Oc1ccc2c(=O)c(-c3ccc(OC)cc3)coc2c1 | – | – | – | – | – | – | · | · | · | · | ·
CCCCCc1ccc(-c2ccc(/C=C/C(=O)O)cc2)nc1 | – | – | 75.5 | – | 81.9 | – | 76.5 | 67.8 | 87.9 | – | –
O=C(Nc1nc2ccccc2[nH]1)c1cccc(Cl)c1 | 68 | · | 57 | – | – | – | – | – | 86 | 66 | –
Cc1ccc(/C=N/Nc2cccc(C(=O)O)c2)s1 | 97 | – | 95 | 96 | – | – | 99 | 100 | 103 | 92 | 98
COc1ccc(-c2cc(C(=O)N3CCCC3)no2)cc1 | 53.3 | · | 73.7 | – | 61.5 | – | – | 51.8 | 86.3 | 80.0 | –
Cc1cc(C(=O)Nc2ccc(S(=O)(=O)N3CCCC3)cc2)no1 | – | – | – | – | – | – | · | · | · | · | ·
NC(=O)c1sc2nc(-c3ccccc3)ccc2c1N | – | · | – | – | – | – | · | · | · | · | ·
SMILES | SENP7 inh | PPC-1+TRAIL kill | SENP6 block | SENP8 block-1 | C8 TRAIL sens | SENP8 block-2 | SENP8 confirm | SENP6 confirm | SENP7 confirm | Casp3 select | SENP luc ctr
O=C(Nc1nnc(C(F)(F)F)s1)c1ccc(Br)s1 | 62 | – | 53 | 73 | – | – | – | 53 | 77 | – | –
COc1ccc2oc(C(=O)N3CCN(C(c4ccccc4)c4ccccc4)CC3)c(C)c2c1 | – | · | – | – | – | – | · | · | · | · | ·
CCC1(c2ccc(F)cc2)NC(=O)N(CC(=O)Nc2ccc(C)c(S(=O)(=O)N3CCOCC3)c2)C1=O (centres undefined) | – | – | – | – | – | – | · | · | · | · | ·
Cc1ccc(-c2noc(C3CCCCC3)n2)cc1 | – | – | – | – | – | – | · | · | · | · | ·
COc1cccc(C(NC(C)=O)c2nc(-c3csc4ccccc34)cs2)c1 (centres undefined) | · | · | · | · | – | – | · | · | · | · | ·
Cc1cn([C@H]2C[C@H](O)[C@@H](CCC(=O)NC(c3ccccc3)c3ccccc3)O2)c(=O)[nH]c1=O | · | · | · | · | – | – | · | · | · | · | ·
Cc1nc2oc3ccc(F)cc3c(=O)c2cc1C(=O)O | – | · | – | – | – | – | · | · | · | · | ·
CC(C)C1COC(c2cccc3ccccc23)=N1 (centres undefined) | 92 | – | 96 | 89 | – | – | 60 | 92 | 100 | 85 | –
COCCCNCC(O)C(F)(F)F (centres undefined) | – | – | – | – | – | – | · | · | · | · | ·
COc1cc(C)c(C(=O)Oc2cc(C)c(C(=O)O)c(O)c2)c(O)c1 | – | – | 55.5 | 55.4 | – | – | – | – | 63.6 | – | 58.9
Cc1ccc(C(=O)NCCCNC(=O)Cc2ccc(Cl)cc2)cn1 | – | · | – | – | – | – | · | · | · | · | ·
COc1cccc(CNC(=O)CCC2CCCN(c3cc(C)nc(N)n3)C2)c1 (centres undefined) | – | – | – | – | – | – | · | · | · | · | ·
Clc1cnc(N/N=C/c2ccco2)c(Cl)c1 | – | – | 81.2 | 60.8 | – | – | – | – | – | 84.0 | –
c1ccc(-c2cn3c(n2)-c2ccccc2C3)cc1 | 97 | – | 96 | 96 | 69 | – | 99 | 100 | 103 | 99 | 97
